Reference: PubChem BioAssay AID1159580 (chemical genetic matrix, 2015)
About 2,000 (36%) of roughly 5,500 compounds were called active. Roughly 18% stayed inconclusive and do not appear here. No stated cut-off is given here; in the data, active means normalized growth mostly below about 0.91 (no sharp cut-off); inconclusive means no clear call, values can overlap the other calls; inactive means mostly above about 0.92. This is one part of the list.

Assay: chemical genetic growth profiling, strain panel (AID 1159580);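 further: tested at 20 µM; growth read once vehicle control cultures reached saturation at 30 °C; 1 = growth at the plate median or of vehicle wells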
Conditions: growth OD

Measured: normalized growth

CCCCOc1ccc(C(=O)CCN2CCCCC2)cc1
active: S. cerevisiae deletion strains, locus YJR066W, strain TOR1, stronger effect = lower value 0.67 | S. cerevisiae deletion strains, locus YJR075W, strain HOC1, stronger effect = lower value 0.66 | S. cerevisiae deletion strains, locus YKR001C, strain vps1, stronger effect = lower value 0.559 | S. cerevisiae deletion strains, locus YLL001W, strain dnm1, stronger effect = lower value 0.428 | S. cerevisiae deletion strains, locus YLR027C, strain aat2, stronger effect = lower value 0.888 | S. cerevisiae deletion strains, locus YLR039C, strain RIC1, stronger effect = lower value 0.426 | S. cerevisiae deletion strains, locus YLR058C, strain SHM2, stronger effect = lower value 0.85 | S. cerevisiae deletion strains, locus YLR102C, strain apc9, stronger effect = lower value 0.0845 | S. cerevisiae deletion strains, locus YLR262C, strain YPT6 (second series), stronger effect = lower value 0.662 | S. cerevisiae deletion strains, locus YLR262C, strain YPT6, stronger effect = lower value 0.523 | S. cerevisiae deletion strains, locus YLR268W, strain sec22, stronger effect = lower value 0.244 | S. cerevisiae deletion strains, locus YLR320W, strain mms22, stronger effect = lower value 0.565 | S. cerevisiae deletion strains, locus YLR330W, strain CHS5, stronger effect = lower value 0.0853 | S. cerevisiae deletion strains, locus YLR342W, strain FKS1 (second series), stronger effect = lower value 0.432 | S. cerevisiae deletion strains, locus YLR370C, strain arc18, stronger effect = lower value 0.85 | S. cerevisiae deletion strains, locus YLR371W, strain rom2, stronger effect = lower value 0.0987 | S. cerevisiae deletion strains, locus YLR418C, strain cdc73, stronger effect = lower value 0.267 | S. cerevisiae deletion strains, locus YML016C, strain PPZ1, stronger effect = lower value 0.17 | S. cerevisiae deletion strains, locus YML032C, strain rad52, stronger effect = lower value 0.748 | S. cerevisiae deletion strains, locus YML124C, strain tub3, stronger effect = lower value 0.552 | S. cerevisiae deletion strains, locus YMR058W, strain fet3, stronger effect = lower value 0.731 | S. cerevisiae deletion strains, locus YMR078C, strain ctf18, stronger effect = lower value 0.138 | S. cerevisiae deletion strains, locus YMR205C, strain PFK2, stronger effect = lower value 0.875 | S. cerevisiae deletion strains, locus YMR223W, strain ubp8, stronger effect = lower value 0.16 | S. cerevisiae deletion strains, locus YNL067W, strain RPL9B, stronger effect = lower value 0.589 | S. cerevisiae deletion strains, locus YNL071W, strain lat1, stronger effect = lower value 0.567 | S. cerevisiae deletion strains, locus YNL153C, strain GIM3, stronger effect = lower value 0.839 | S. cerevisiae deletion strains, locus YNL183C, strain NPR1, stronger effect = lower value 0.435 | S. cerevisiae deletion strains, locus YNL233W, strain BNI4, stronger effect = lower value 0.167 | S. cerevisiae deletion strains, locus YNL248C, strain rpa49, stronger effect = lower value 0.645 | S. cerevisiae deletion strains, locus YNL307C, strain MCK1, stronger effect = lower value 0.0713 | S. cerevisiae deletion strains, locus YNR049C, strain mso1, stronger effect = lower value 0.693 | S. cerevisiae deletion strains, locus YNR052C, strain pop2, stronger effect = lower value 0.864 | S. cerevisiae deletion strains, locus YOL006C, strain TOP1, stronger effect = lower value 0.248 | S. cerevisiae deletion strains, locus YOR001W, strain rrp6, stronger effect = lower value 0.833 | S. cerevisiae deletion strains, locus YOR061W, strain CKA2, stronger effect = lower value 0.691 | S. cerevisiae deletion strains, locus YOR069W, strain VPS5, stronger effect = lower value 0.558 | S. cerevisiae deletion strains, locus YOR136W, strain idh2, stronger effect = lower value 0.0967 | S. cerevisiae deletion strains, locus YOR184W, strain ser1, stronger effect = lower value 0.161 | S. cerevisiae deletion strains, locus YOR270C, strain vph1, stronger effect = lower value 0.275 | S. cerevisiae deletion strains, locus YOR316C, strain cot1, stronger effect = lower value 0.0893 | S. cerevisiae deletion strains, locus YPL051W, strain arl3, stronger effect = lower value 0.894 | S. cerevisiae deletion strains, locus YPL055C, strain LGE1, stronger effect = lower value 0.683 | S. cerevisiae deletion strains, locus YPL078C, strain atp4, stronger effect = lower value 0.507 | S. cerevisiae deletion strains, locus YPL241C, strain CIN2, stronger effect = lower value 0.882 | S. cerevisiae deletion strains, locus YPR119W, strain clb2, stronger effect = lower value 0.0832 | S. cerevisiae deletion strains, locus YPR163C, strain tif3, stronger effect = lower value 0.23 | S. cerevisiae deletion strains, locus YPR167C, strain met16, stronger effect = lower value 0.206 | S. cerevisiae deletion strains, strain wtn01, stronger effect = lower value 0.372 | S. cerevisiae strains, strain wild type, stronger effect = lower value 0.647
inactive: S. cerevisiae deletion strains, locus YKL009W, strain mrt4, stronger effect = lower value 0.902 | S. cerevisiae deletion strains, locus YKL068W, stronger effect = lower value 0.994 | S. cerevisiae deletion strains, locus YKL085W, strain MDH1 (second series), stronger effect = lower value 0.973 | S. cerevisiae deletion strains, locus YKL085W, strain MDH1, stronger effect = lower value 0.973 | S. cerevisiae deletion strains, locus YKL160W, strain elf1, stronger effect = lower value 0.918 | S. cerevisiae deletion strains, locus YKR026C, strain gcn3, stronger effect = lower value 0.996 | S. cerevisiae deletion strains, locus YKR091W, strain srl3, stronger effect = lower value 0.999 | S. cerevisiae deletion strains, locus YLL026W, stronger effect = lower value 0.948 | S. cerevisiae deletion strains, locus YLL041C, strain sdh2, stronger effect = lower value 0.981 | S. cerevisiae deletion strains, locus YLR113W, strain HOG1, stronger effect = lower value 1.03 | S. cerevisiae deletion strains, locus YLR221C, strain rsa3, stronger effect = lower value 0.952 | S. cerevisiae deletion strains, locus YLR258W, strain gsy2, stronger effect = lower value 0.95 | S. cerevisiae deletion strains, locus YLR342W, strain FKS1, stronger effect = lower value 0.985 | S. cerevisiae deletion strains, locus YLR357W, strain rsc2, stronger effect = lower value 1.03 | S. cerevisiae deletion strains, locus YLR384C, strain iki3, stronger effect = lower value 0.976 | S. cerevisiae deletion strains, locus YML120C, strain ndi1, stronger effect = lower value 0.973 | S. cerevisiae deletion strains, locus YMR125W, strain sto1, stronger effect = lower value 0.927 | S. cerevisiae deletion strains, locus YMR129W, stronger effect = lower value 0.99 | S. cerevisiae deletion strains, locus YMR231W, strain pep5, stronger effect = lower value 0.972 | S. cerevisiae deletion strains, locus YMR263W, strain SAP30, stronger effect = lower value 0.916 | S. cerevisiae deletion strains, locus YMR307W, strain GAS1, stronger effect = lower value 0.727 | S. cerevisiae deletion strains, locus YNL209W, strain ssb2, stronger effect = lower value 0.981 | S. cerevisiae deletion strains, locus YNL250W, strain rad50, stronger effect = lower value 0.986 | S. cerevisiae deletion strains, locus YNL271C, strain bni1, stronger effect = lower value 0.94 | S. cerevisiae deletion strains, locus YNL298W, strain CLA4, stronger effect = lower value 0.96 | S. cerevisiae deletion strains, locus YNL322C, strain KRE1 (second series), stronger effect = lower value 1.03 | S. cerevisiae deletion strains, locus YOL012C, strain htz1 0.354 | S. cerevisiae deletion strains, locus YOL147C, strain pex11, stronger effect = lower value 0.965 | S. cerevisiae deletion strains, locus YOR070C, strain gyp1, stronger effect = lower value 0.938 | S. cerevisiae deletion strains, locus YOR080W, strain dia2, stronger effect = lower value 0.975 | S. cerevisiae deletion strains, locus YOR083W, strain WHI5, stronger effect = lower value 0.952 | S. cerevisiae deletion strains, locus YOR106W, strain vam3, stronger effect = lower value 0.97 | S. cerevisiae deletion strains, locus YOR144C, strain elg1, stronger effect = lower value 0.994 | S. cerevisiae deletion strains, locus YOR231W, strain MKK1, stronger effect = lower value 1.03 | S. cerevisiae deletion strains, locus YOR265W, strain rbl2, stronger effect = lower value 0.968 | S. cerevisiae deletion strains, locus YOR290C, strain snf2, stronger effect = lower value 0.882 | S. cerevisiae deletion strains, locus YPL106C, strain sse1, stronger effect = lower value 1.1 | S. cerevisiae deletion strains, locus YPL240C, strain hsp82, stronger effect = lower value 1 | S. cerevisiae deletion strains, locus YPL256C, strain CLN2, stronger effect = lower value 1.01 | S. cerevisiae deletion strains, locus YPR141C, strain kar3, stronger effect = lower value 0.981
